From PubChem
CHX counter: Cycloheximide Counterscreen for Small Molecule Inhibitors of Shiga Toxin | 12% of 300,000 active | AID 2314, 2010 | cell reporter, cycloheximide protein synthesis inhibition counterscreen | max response, %; in the data active means max response mostly above about 13%, no sharp cut-off; inactive means mostly below about 14%; further: read at 38.3 µM for the half of the compounds with a filed dose; 0% is about no effect
Shiga toxin inh: A qHTS for Small Molecule Inhibitors of Shiga Toxin; Vero cells, Shiga toxin protein synthesis inhibition reporter; inhibition, % at 38.7 µM; 9.2% of 290,000 active; in the data active means inhibition mostly above about 28%, no sharp cut-off; inactive means mostly below about 43%; further: 0% is about no effect
HCMV inh: qHTS Assay for inhibitors of the human cytomegalovirus (HCMV) | 4.5% of 410,000 active | HFF cells, HCMV-luciferase reporter, 72 h; stronger effect = lower value | activity change, negative = inhibition, % at 57.5 µM; in the data active means activity change below about -60%; inconclusive means no clear call, values can overlap the other calls; inactive means above about -39%; further: on the % scale 0 is the no-effect control and ±100 the full control effect
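Screen run at 2 compound doses on HFFs infected with reporter HCMV, MOI 1 PFU/cell. Luciferase activity from cell lysates at 72 h post infection gave inhibition relative to buffer-only and Salinomycin wells.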
Pf growth 48h: Primary qHTS for delayed death inhibitors of the malarial parasite plastid, 48 hour incubation; AID 504832, 2011; 5.9% of 310,000 active; P. falciparum luciferase growth in erythrocytes, 48 h; Potency, µM (series often up to 28.7 µM), for the others: at the top dose activity change, negative = inhibition, most hits filed as inhibitors; further: potency means the concentration at half of the fitted maximal effect; on the % scale 0 is the no-effect control and ±100 the full control effect
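Firefly luciferase activity from engineered P. falciparum reports growth; inhibitors lower the luminescent signal. Cultures contained 2% hematocrit erythrocytes at 0.1% final parasitemia.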
Pf growth 96h: Primary qHTS for delayed death inhibitors of the malarial parasite plastid, 96 hour incubation; P. falciparum luciferase reporter growth, 96 h; Potency, µM (titrated, usually from 28.7 µM), without a hit: at the highest dose activity change, negative = inhibition, usual class: inhibitors; 6.9% of 320,000 active; further: potency means the concentration at half of the fitted maximal effect; on the % scale 0 is the no-effect control and ±100 the full control effect
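Compounds incubated with erythrocytes infected by luciferase-expressing P. falciparum (2% hematocrit, 0.05% parasitemia final) for 96 hours, 37 C in 5% CO2. Growth inhibition scored as decreased luciferase luminescence.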
An asterisk follows results filed as active; i = inactive; ? = inconclusive; nt = not tested or not shown; + = active, no number; [ ] = dose if it differs, or a comment. Compounds with a hit are over-represented: about 20% of the library has one in this group of screens. Unless noted, the call rests on the fitted dose curve; in most records, active means well fitted inhibition curve with a large enough effect; inconclusive means small, poorly fitted or top-dose-only effect, or another doubt; inactive means no such curve, though single readings can be large or run the other way.

SMILES | CHX counter | Shiga toxin inh | HCMV inh | Pf growth 48h | Pf growth 96h
CCC(=O)N1CCc2cc(S(=O)(=O)CCC(=O)N3CCCC(C)C3)ccc21 (stereo not given) | -1.3 | -12.6 | -27.3 | 3.9% | 5.8%
CCOc1ccccc1NC(=O)C(C)Sc1nc2c(c(=O)[nH]1)CCCC2 (stereo not given) | nt | nt | 14.3 | nt | nt
COc1cc(NC(=O)N2CCN(c3cc(-c4noc(C)n4)ccc3C)CC2)cc(OC)c1OC | nt | nt | -6.5 | nt | nt
CCC(C)Oc1cc(-c2ccnc(Nc3cccc(Cl)c3)n2)ccn1 (stereo not given) | 4.2 | 19.2 | -86.5* | ? | ?
N=c1sccn1CC(=O)NC(c1ccccc1)c1ccccc1 | -1.2 | -14.5 | -20.9 | 8.0% | 4.9%
Cc1noc(-c2ccc(-c3noc(-c4ccc(Cl)cc4)n3)cc2)n1 | nt | nt | 6.1 | nt | nt
Cc1cc(O)c(NC(=O)c2cccc([N+](=O)[O-])c2)cc1C | 22.0* | 46.6* | 60.1 | -3.2% | 48.4%
COc1ccc(CN2CCc3c(c(=O)n4ncc(C(=O)N5CCN(c6ccccc6OC)CC5)c4n3C)C2)cc1 | nt | nt | -84.3* | nt | nt
COCCCn1c(-c2ccccc2Cl)n[nH]c1=S | 9.4 | -9.0 | 14.7 | -3.8% | 1.85µM*
Cc1cc(N2CCCCC2)n2ncc(-c3ccc(Cl)cc3)c2n1 | 29.0* | 39.3 | -29.6 | nt | 140.2%
Cc1ccc(NC(=O)Cn2c(=O)n(Cc3ccco3)c(=O)c3ccccc32)cc1 | nt | nt | -18.8 | nt | nt
CC(C)CNC(=O)/C(C#N)=C1\N=C(NC(=O)c2ccco2)c2ccccc21 | 12.4* | 34.0 | -35.6 | ? | ?
COc1ccccc1-c1nc(-c2ccc(Br)o2)no1 | 97.0* | 145.6* | 219.9 | nt | ?
c1ccc(CN2CCC(Nc3nc(-c4cccnc4)nc4ccccc34)CC2)cc1 | -1.7 | 13.2 | -63.5* | ? | ?
O=C(Nc1ncc(Cc2cccc(Cl)c2)s1)c1cccs1 | 53.5* | 126.5* | 79.8 | -5.0% | -0.4%
CN(Cc1ccccc1)C(=O)c1cc2cc(F)ccc2[nH]1 | 65.0* | 74.5* | 41.9 | ? | ?
CC(C)(C)c1cnnn1-c1ccc(NC(=O)c2ccc3c(c2)OCO3)cc1 | 12.8* | 27.9* | -4.6 | ? | -4.5%
CCCC(=O)N(C1CC(C)C(C#N)(C#N)C1(C#N)C#N)N(C)C (stereo not given) | 3.7 | 20.2 | -90.3* | 6.6% | -9.7%
CC(C)CCNC(=O)c1ccc(Cn2c(=S)[nH]c3ccccc3c2=O)cc1 | -2.4 | -1.9 | 18.4 | ? | -59.1%
c1ccc(CSCc2cn3ccccc3n2)cc1 | 46.9* | 112.3* | -10.2 | 189.1% | 185.4%
COc1ccc(C(=O)N2CCCC(c3nc(-c4cc(OC)c(OC)c(OC)c4)no3)C2)cc1 (stereo not given) | -3.1 | 50.6 | 59.6 | ? | 25.6%
CN1CCN(NC(=O)c2cc([N+](=O)[O-])cc([N+](=O)[O-])c2)CC1 | -3.0 | -21.9 | 54.7 | ? | ?
Cc1c(C(=O)Nc2ccccc2Br)oc2ccc(S(=O)(=O)N3CCCCCC3)cc12 | nt | nt | 10.8 | nt | nt
COc1ccc(/C(C)=N/NC(=O)c2cc(-c3cccnc3)nc3ccccc23)cc1 | -1.4 | -12.3 | -2.9 | 13.4% | 7.5%
NS(=O)(=O)c1ccc(CCN=C(NS(=O)(=O)c2cccs2)c2ccccc2)cc1 | -0.6 | 15.8 | -32.9 | 24.4% | 3.3%
SMILES | CHX counter | Shiga toxin inh | HCMV inh | Pf growth 48h | Pf growth 96h
O=C(O)c1cccc(Nc2ncnc3sccc23)c1 | 25.5* | 40.6 | -34.6 | 161.5% | 374.8%
CCCCn1c(N)c(N(CCOC)C(=O)C2CCN(c3ncnc4sc(C)c(C)c34)CC2)c(=O)[nH]c1=O | nt | nt | -5.8 | 11.7µM* | 11.7µM*
COc1ccc(-c2cc(C(=O)N/N=C/c3cccnc3)c3ccccc3n2)cc1 | 27.0* | 31.3 | ? | 14.8% | ?
CCCC(NC(=O)COc1cc2c(c3oc(=O)cc(C)c13)CCC(C)(C)O2)C(=O)O (stereo not given) | -4.3 | -4.0 | -38.2 | -21.0% | ?
CC(=O)N(CN1C(=O)c2ccc([N+](=O)[O-])cc2C1=O)c1cccc(C(=O)O)c1 | -2.6 | -3.7 | -11.4 | -10.3% | 44.4%[1.15 µM]
COc1ccc2oc(C(=O)Nc3nnc(C)s3)c(C)c2c1 | nt | nt | 28.2 | 197.7% | 247.8%
CCOc1ccc(OCc2ccc(C(=O)O)o2)cc1 | 32.9* | 60.4* | 29.9 | 182.4% | ?
Cc1noc(C)c1NC(=O)N(C)C[C@H]1Oc2ccc(NC(=O)c3ccncc3)cc2C(=O)N([C@H](C)CO)C[C@@H]1C | nt | nt | -23.1 | nt | nt
Cc1ccccc1COC(=O)CCC1=NS(=O)(=O)c2ccccc2N1 | 0.7 | -4.5 | -6.5 | -7.8% | 11.7µM*
O=c1c(Cl)c(Cl)cnn1Cc1nnc(-c2ccc(Cl)cc2)o1 | 50.3* | 63.4 | ? | 1.4% | -42.6%
CN(C)CCN1C(=O)c2oc3ccccc3c(=O)c2C1c1ccccc1 (stereo not given) | 2.6 | 1.6 | nt | -3.9% | nt
O=C(CCCC1=NS(=O)(=O)c2ccccc2N1)N1CCN(c2ccc(Cl)cc2)CC1 | -3.3 | -9.5 | -18.9 | -18.8% | ?
Cc1ccc(Cl)c(NC(=O)CCl)c1Cl | 2.6 | 6.8 | ? | ? | 11.7µM*
COc1ccc(C(=O)COC(=O)CNC(=O)c2ccc(Cl)cc2Cl)c(OC)c1 | nt | nt | -9.0 | 3.1% | 19.3%
Cc1ccc(OCc2nnc(SCc3nc4ccccc4[nH]3)n2Cc2ccco2)cc1 | -4.2 | 21.0 | -68.9* | ? | 6.57µM*
CCc1cc(=O)oc2cc(C)cc(OC(C)C(=O)NCC(O)c3ccccc3)c12 (stereo not given) | -3.9 | -4.4 | 3.1 | ? | ?
COc1ccccc1CNc1ccccc1F | 16.9* | 23.9 | -19.8 | 26.0% | 21.8%
O=C(N/N=C(\Cc1ncc[nH]1)c1ccccc1)c1cccnc1 | -1.3 | 8.7 | ? | 9.28µM* | ?
COC(=O)c1ccc(Sc2ccccc2NS(=O)(=O)c2ccc(C)cc2)nc1 | 2.7 | -19.2 | 18.7 | 0.0% | -14.4%
CCOc1ccccc1N1CCN(C(=O)c2ccc(Cl)c(S(=O)(=O)N3CCCCC3)c2)CC1 | nt | nt | -37.9 | 11.7µM* | 5.22µM*
COCCNc1nc(Nc2ccc(C)cc2C)c2sccc2n1 | nt | nt | -76.0* | nt | nt
CCOCC(=O)Nc1cccc(OC)c1 | 15.5* | 36.8 | -7.1 | 22.7% | -10.7%
COc1cc(NC(=O)c2cccc3c(-c4cnn(C)c4)coc23)cc(OC)c1OC | nt | nt | -4.2 | nt | nt
Cc1nn(Cc2ccccc2)c(C)c1C(=O)N1CCN(S(=O)(=O)/C=C/c2ccccc2)CC1 | nt | nt | 0.0 | 11.7µM* | 4.15µM*
COc1cc(/C=N/NC(=O)c2cc3ccccc3cc2O)ccc1OCCN1CCCCC1 | 42.5* | + | -35.1 | ? | ?
O=C(CN1C(=O)c2cccc3cccc1c23)Nc1ccccc1Br | nt | nt | 12.2 | nt | nt
Cc1ccc(C)n1C1C(=O)N(Cc2ccc(Cl)nc2)c2ccccc21 (stereo not given) | nt | nt | -2.6 | nt | nt
